Source: PubChem
The entries come from a sample that favours hits as a whole.
KDM5B inh = blocks human KDM5B histone demethylase activity. Q9UGL1. KDM5B demethylase, FDH-coupled NADH fluorescence (FDH is formaldehyde dehydrogenase). Potency, µM (top dose mostly 57.7 µM), hits mostly inhibitors. 220,000 compounds, 2.6% hits; active = well fitted inhibition curve with a large enough effect; note: 0% is about no effect; nearly all actives have a fitted effect of over 70% in size
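Measured: NADH fluorescence change, 30 min, RT. System: KDM5BΔAP 200 nM final, H3K4me3 peptide, α-KG, Fe(II), ascorbate, NAD⁺ plus FDH, pH 7.5 HEPES. Compounds: titrated, 10 min pre-incubation with enzyme.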
* hit, by the source's call. Potency is the fitted concentration of half-maximal effect.

Results for O=C1COc2ccc(-c3cn[nH]c3)nc2CN1Cc1ccc(C(F)(F)F)cc1 ?
KDM5B inh: inactive

Results for COc1ccccc1C(=O)N1CCn2c(nn(-c3ccc(F)cc3F)c2=O)C1 ?
KDM5B inh: inactive

How did O=C(COc1ccccc1)Nc1cccc(-c2nc3ccccc3o2)c1 do in these assays?
KDM5B inh: inactive

What do the screens show for `Cc1ccc(-c2cnc(CCC(=O)N3CCOCC3)o2)cc1C`?
KDM5B inh: inactive

What do the screens show for `COC(=O)CNC(=O)c1nc(-c2ccsc2)c2cnccn12`?
KDM5B inh: 39.8µM*

What do the screens show for `Cc1cccc(CN(C)CC2CCCN(CCc3cccc(C(F)(F)F)c3)C2)n1` (stereo not given)?
KDM5B inh: inactive

How did CC(=O)Nc1ccc(NC(=O)CSCc2csc(-c3ccc(C)cc3)n2)cc1 do in these assays?
KDM5B inh: inactive

What do the screens show for `Cc1noc(C)c1-c1cc2cc(CN(C)C)oc2c(NCC(C)C)n1`?
KDM5B inh: inactive

How did O=C(Nc1ccc(Cl)cc1)N1CCn2c(nnc2C2CC2)C1 do in these assays?
KDM5B inh: inactive

How did O=C(c1ccsc1)N1CCCn2cc(-c3ccccc3)nc21 do in these assays?
KDM5B inh: inactive

What do the screens show for `Cc1nc(-c2ccc(F)cc2)n(CC(=O)Nc2cccc(C(F)(F)F)c2)c(=O)c1CCO`?
KDM5B inh: inactive

How did Fc1ccc(-c2cnc([C@@H]3COCCN3Cc3c[nH]c4ccccc34)[nH]2)c(F)c1 do in these assays?
KDM5B inh: inactive

Results for CN1CCN(c2cc(N3CCCC(CN4CCCCC4)C3)nc(N)n2)CC1 (stereo not given) ?
KDM5B inh: inactive

How did Cc1noc([C@@H](C)NC(=O)NC2(c3ccccc3)CCOCC2)c1C(=O)O do in these assays?
KDM5B inh: inactive

Results for O=C(c1ccoc1)N1CCCCC1c1nc(CCOCC2CC2)no1 (stereo not given) ?
KDM5B inh: inactive

How did O=C(c1cccc2[nH]ccc12)N1C[C@@H](CO)[C@H](c2nc(C3CC3)no2)C1 do in these assays?
KDM5B inh: 22.4µM*

What do the screens show for `CCCC(C)N1CC2(CCN(Cc3nnc(-c4ccccc4)o3)CC2)OC1=O` (stereo not given)?
KDM5B inh: inactive

Results for CNC(=O)c1ccc2c(c1)n(Cc1ccc(OC)cc1)c(=O)c1ccnn12 ?
KDM5B inh: inactive

How did Cc1ccc(C(=O)NC2CCC(C)CC2)cc1C (stereo not given) do in these assays?
KDM5B inh: inactive

What do the screens show for `N#Cc1ccc(NC(=O)C2CC(c3ccccc3F)=NO2)cc1` (stereo not given)?
KDM5B inh: inactive

How did CC1=CCC2C(C)(C)CCCC2(C)C1CC/C(C)=C/CC/C(C)=N/NC(N)=O (stereo not given) do in these assays?
KDM5B inh: inactive

How did COc1ccc(N2CCN(C(=O)c3cnc(N4CCCC4)nc3C)CC2)cc1 do in these assays?
KDM5B inh: inactive

What do the screens show for `O=C(C1CCCCC1)N1CCC2(CC1)NCc1ccccc1NC2=O`?
KDM5B inh: inactive

What do the screens show for `O=C(O)C[C@@H]1CCN(C(=O)NCc2ccccc2)C[C@@H]1CC1=NCCc2ccccc21`?
KDM5B inh: inactive

What do the screens show for `O=C(N/N=C/c1cccc(O)c1)C1CC1`?
KDM5B inh: inactive

What do the screens show for `COc1ccccc1CCC(=O)N[C@@H]1CN(c2ncccn2)C[C@H]1CN(C)C`?
KDM5B inh: 31.6µM*

What do the screens show for `COc1ccc(CC(=O)N2CC(C(=O)NCCc3ccncc3)C3(CCOCC3)C2)cc1` (stereo not given)?
KDM5B inh: inactive

Results for COc1cccc([S+](=O)([O-])N2CCn3c(nn(-c4ccc(F)cc4F)c3=O)C2)c1 ?
KDM5B inh: 25.1µM*

What do the screens show for `COCCNC(=O)c1ccc2c(c1)N(C)C(CC(=O)N(C)CC(C)C)CO2` (stereo not given)?
KDM5B inh: 31.6µM*

How did CC(C)NC(=O)[C@@H]1C[C@@H](NC(=O)c2ccon2)CN1Cc1cccnc1N do in these assays?
KDM5B inh: inactive

What do the screens show for `COc1cc2c(cc1OC)C(C[C@H]1CN(C(=O)c3ccc4c(c3)OCO4)CC[C@H]1CC(=O)O)=NCC2`?
KDM5B inh: 31.6µM*

Results for COc1cc(-c2cc3c(nc2-c2ccccc2)nc(C(=O)NC2CCN(C)CC2)n3C)ccn1 ?
KDM5B inh: inactive

How did CC(=O)c1ccc(NC(=O)O[C@@H]2CO[C@H]3[C@@H]2OC[C@@H]3n2nnnc2SCc2ccco2)cc1 do in these assays?
KDM5B inh: inactive

Results for CC(C)(C)OC(=O)N/N=C/c1ccc(Cl)c(Cl)c1 ?
KDM5B inh: inactive

Results for COc1ccccc1CNc1nc2ccccc2nc1C(=O)OC(C)C ?
KDM5B inh: inactive

Results for Cc1ccc2cccc(OCCNC(=O)C3NCCc4[nH]cnc43)c2n1 (stereo not given) ?
KDM5B inh: 14.1µM*

How did O=C1N[C@H](CC(=O)N2CCN(c3ccc(F)cc3)CC2)C(=O)Nc2ccccc21 do in these assays?
KDM5B inh: inactive

What do the screens show for `COCCN1CC2(CCCN(c3cc(C)c4ccccc4n3)C2)CCC1=O` (stereo not given)?
KDM5B inh: 28.2µM*

Results for Cc1c(C(=O)N2CCCC2)c(S(=O)(=O)N2c3ccccc3CC2C)c(C)n1C (stereo not given) ?
KDM5B inh: inactive

Results for Cc1ccc(-c2nn(-c3cccc(F)c3)cc2CN(C)CCO)o1 ?
KDM5B inh: 25.1µM*

How did O=C(c1cn[nH]c1)N1CCC(c2nc(CCOCC3CCOCC3)no2)C1 (stereo not given) do in these assays?
KDM5B inh: inactive

Results for COc1cccc(-c2cc(-c3c(C)noc3C)cc3c2C(=O)N(C)C3)c1OC ?
KDM5B inh: inactive

What do the screens show for `O=C(CCC[C@H]1NC[C@@H]2C[C@H]1CN(Cc1ccccc1)C2)NCc1ccccn1`?
KDM5B inh: inactive

How did Cc1cc(N2C(=O)CCS2(=O)=O)ccc1S(=O)(=O)NC(C)C do in these assays?
KDM5B inh: inactive

How did CC(C)CSc1nnc(-c2c[nH]c3ccccc23)n1C1CC1 do in these assays?
KDM5B inh: inactive

How did Cc1nc(-c2cccc(Cl)c2)n(CC(=O)Nc2ccc3c(c2)OCO3)c(=O)c1CCO do in these assays?
KDM5B inh: inactive

What do the screens show for `COCCn1c(CO)nnc1C1CC(NC(=O)c2ccc3c(c2)CCO3)C1` (stereo not given)?
KDM5B inh: inactive

How did COc1ccc(-c2cc(C(=O)N3CCCC3)ccn2)cc1F do in these assays?
KDM5B inh: 28.2µM*

How did COCCOC1CCOC2(CCN(C(=O)c3nn(C)c4ccccc34)CC2)C1 (stereo not given) do in these assays?
KDM5B inh: inactive

What do the screens show for `CN(C)c1ccc(C(=O)N2CCc3c(sc4ncnc(N)c34)C2)cc1`?
KDM5B inh: inactive

How did CCn1nccc1C(=O)N1CCC(N2C(=O)[C@H](OC)[C@@H]2c2ccncc2)CC1 do in these assays?
KDM5B inh: inactive

How did Cc1ccc(-n2nc(-c3c(C)nc4scc(CC(=O)NCC(C)C)n4c3=O)cc2C)c(C)c1 do in these assays?
KDM5B inh: inactive

How did CNC1CNC(=O)c2cc(-c3ccc(OC)cc3)nn21 (stereo not given) do in these assays?
KDM5B inh: inactive

What do the screens show for `O=C1NCc2ccccc2CC12CCN(Cc1ccnc3ccccc13)CC2`?
KDM5B inh: inactive

Results for COc1ccccc1N1CCN(C(=O)Cn2ncc3ccsc3c2=O)CC1 ?
KDM5B inh: inactive

How did CN1CCCN(C(=O)C2CCCO2)c2ccccc21 (stereo not given) do in these assays?
KDM5B inh: inactive

What do the screens show for `Cc1ncoc1C(=O)N1CCC2(CC1)CCC(O)(CN(C)C)CC2`?
KDM5B inh: inactive
